Results published in PubChem BioAssay AID720596 (The Scripps Research Institute Molecular Screening Center, 2013).
Screen size: about 370,000 compounds; about 1,600 (0.43%) were called active. No stated cut-off is given here; in the data, active means inhibition above about 24%; inactive means the rest. This excerpt belongs to a sample that is enriched for actives.

The compounds below were run against Major prion protein (Homo sapiens) (UniProt P04156) (assay: inhibitors of human cell surface prion protein PrPC, primary screen, cell-based, TR-FRET (AID 720596; further: 0% = median of the test wells and 100% = reference compound wells)). Conditions: TR-FRET read-out, at 13.8 µM, hits give high values.

| SMILES | inhibition |
| --- | --- |
| COc1ccc(OC)c(-n2c(=S)[nH]c3cc(C(=O)N4CCCCC4)ccc3c2=O)c1 | 2.99% (inactive) |
| CCN(CC(=O)NCc1ccc(Cl)cc1)C(=O)CSc1ccccc1 | 9.76% (inactive) |
| O=C(Nc1ccc(C2CC2(Cl)Cl)cc1)c1cccc([N+](=O)[O-])c1 (stereo not drawn) | 25.6% (active) |
| Cc1[nH]c(C)c(S(=O)(=O)N2CCC(C)CC2)c1C(=O)N1CCCC1 | -7.7% (inactive) |
| COCCNC(=O)C1(C)CCCN(Cc2cccc(F)c2)C1 (stereo not drawn) | 10.6% (inactive) |
| COc1cc2[nH]c(=S)n(Cc3ccc(C)o3)c(=O)c2cc1OC | -2% (inactive) |
| NC(=O)C1CCN(Cc2nc3c(Br)cc(Br)cc3c(=O)[nH]2)CC1 | 28.2% (active) |
| Cc1ccc(SC(CC(=O)c2ccc(C(C)(C)C)cc2)C(=O)O)cc1 (stereo not drawn) | -2% (inactive) |
| CC(C)(C)NC(=O)NC(=O)COC(=O)C1(C)CC1(Cl)Cl (stereo not drawn) | -0.21% (inactive) |
| COc1ccc(S(=O)(=O)N2CCOCC2)cc1NC(=O)CSc1nnc(NC2CC2)s1 | 7.4% (inactive) |
| Cc1nn(-c2ccccc2)c(=O)c2noc(C)c12 | 1.14% (inactive) |
| COc1ccc(Cn2cc(COC(=O)N(C)Cc3ccccc3)nn2)cc1 | 6.15% (inactive) |
| CCC(C)[C@@H](C(=O)OC)N(CCc1cn(Cc2ccccc2)nn1)S(=O)(=O)c1ccccc1Br (stereo partly drawn) | 2.07% (inactive) |
| CCc1nc2ccc(C(=O)NCCNC(C)=O)cn2c1N(CC)Cc1cccc(Br)c1 | 1.46% (inactive) |
| CN(C)S(=O)(=O)c1ccc(NC(=O)COC(=O)c2n[nH]c3ccccc23)cc1 | 0.47% (inactive) |
| O=C(Nc1ccc(S(=O)(=O)N2CCOCC2)cc1)c1ccc2ncsc2c1 | 0.06% (inactive) |
| Cc1cccc(NC(=O)Cn2c(=O)n(Cc3ccccc3)c(=O)c3c(C)c(C)sc32)c1 | 4.63% (inactive) |
| CC1CC(=O)Nc2ccccc2N1C(=O)COc1ccc2cc(Br)ccc2c1 (stereo not drawn) | -0.09% (inactive) |
| O=C(Nc1ccc(F)cc1)Nc1nnc([C@H]2C[C@H](O)[C@@H](CO)O2)s1 | 1.64% (inactive) |
| O=C(Nc1ccc(Cl)cc1)c1cc2nc(C3CC3)cc(C(F)(F)F)n2n1 | -1.38% (inactive) |
| COc1ccc2c(c1)[C@@]13CCCCC1[C@@H](C2)NCC3 (stereo partly drawn) | 1.48% (inactive) |
| CC(c1cccnc1)N(CCN(C)C)C(=O)Nc1ccc(Cl)c(Cl)c1 (stereo not drawn) | 2.3% (inactive) |
| CCOC(=O)c1c(C)oc2cc(Br)c(OCC(N)=O)cc12 | -4.57% (inactive) |
| N#Cc1c(-c2ccc(Cl)cc2)c2c([nH]c1=S)CCCC2 | -2.9% (inactive) |

| SMILES | inhibition |
| --- | --- |
| Cc1cc(C)n(CCNS(=O)(=O)c2ccc(Cl)cc2)n1 | -3.39% (inactive) |
| O=C(N/N=C/c1c(O)n(C2CC2)c(=S)[nH]c1=O)c1ccccc1 | -3.29% (inactive) |
| COc1ccc2c(c1)c(=O)c(C(=O)c1ccc(Cl)cc1)cn2CC(=O)Nc1ccc(F)cc1 | 0.3% (inactive) |
| CCC(C)N(C(=O)COC(=O)c1nc(Cl)ccc1Cl)C1CCS(=O)(=O)C1 (stereo not drawn) | 5.66% (inactive) |
| Cc1nc(/N=C(\N)NC(=O)NC2CCCCC2)nc2ccccc12 | 27.6% (active) |
| O=C(NNC(=O)C(O)c1ccccc1)NC1CCCCC1 (stereo not drawn) | 5.45% (inactive) |
| O=C(Cc1ccccc1)Nc1cccc(NC(=O)c2ccccc2)c1 | 30.2% (active) |
| CCCCn1c(SCc2ncc(-c3ccccc3)o2)nc2cc(S(N)(=O)=O)ccc21 | 2.37% (inactive) |
| O=C(CN1CCCSc2ccccc21)N1CCN(S(=O)(=O)c2cccc(F)c2)CC1 | -1.47% (inactive) |
| COc1ccc(CCN2C(=O)C3CC=C(C)CC3C2=O)cc1OC (stereo not drawn) | -3.31% (inactive) |
| CCc1nc(SCC(=O)NNC(=O)c2ccc(C)cc2)c2ccccc2n1 | 97.6% (active) |
| CCN(C(=O)[C@@H](C1CC1)[C@@H](O)c1ccc2ccccc2c1)c1ccccc1 | -3.85% (inactive) |
| CCOc1ccc(CCNC(=O)C2CCN(c3ccc(N4CCOCC4)nn3)CC2)cc1OCC | -16.1% (inactive) |
| C=C(C)c1cccc(C(C)(C)NC(=O)NCCN(CC)CC)c1 | -1.16% (inactive) |
| O=C(COc1ccc2ccc(=O)oc2c1)NCC(O)c1ccccc1 (stereo not drawn) | -8.2% (inactive) |
| O=C(Nc1ccccc1Cl)/C(Cl)=C(\Cl)S(=O)c1ccccc1 (stereo not drawn) | 93.7% (active) |
| CCOc1ccc(Oc2c(Cl)cnn(-c3ccc(C)cc3)c2=O)cc1 | -10.9% (inactive) |
| COC(=O)c1c(-c2cccs2)csc1NC(=O)CSc1ncnc2sc(C)c(C)c12 | -2.84% (inactive) |
| COc1cc(-n2c(=S)[nH]c3ccc(C)cc3c2=O)c(Cl)cc1Cl | 41% (active) |
| COc1cc(F)ccc1-c1cc(C(=O)NCC2CCCCC2)[nH]n1 | 9.68% (inactive) |
| CN(CCc1ccccc1)C(=O)c1cccc(NC(=O)Cc2ccc([N+](=O)[O-])cc2)c1 | -2.03% (inactive) |
| CCSc1nc(C)c(CCOc2cccc(C)c2)c(=O)[nH]1 | 4.37% (inactive) |
| O=C(COC(=O)c1cccc(Cl)c1Cl)NC1CCCCCC1 | 4.24% (inactive) |
| COC(=O)CSc1nc(C2CC2)nc2ccccc12 | 34% (active) |

| SMILES | inhibition |
| --- | --- |
| OCC1(CO)CC2(C1)CC(CO)(CO)C2 | 2.39% (inactive) |
| CN1/C(=C\C(=O)c2oc3ccccc3c2N)C(C)(C)c2ccccc21 | 51.8% (active) |
| COC(=O)Cc1[nH]n(-c2nc3ccccc3s2)c(=O)c1C(C)=Nc1ccc(OC)cc1 | 32.6% (active) |
| CCc1cc(-c2n[nH]c(=S)n2CC(C)C)cs1 | -0.39% (inactive) |
| CC1(C)CC(N2CCN(C(c3ccccc3)c3ccccc3)CC2)=CC(=[N+]2CCCCC2)C1 | 24.4% (active) |
| Cc1ccc(C(=O)Nc2ccccc2-c2ccccc2)cc1S(=O)(=O)Nc1ccccc1 | 25.5% (active) |
| Cc1sc2ncnc(SCC(=O)Nc3ccc(CN4CCCC4)cc3)c2c1C | 33.7% (active) |
| Cn1cnc(S(=O)(=O)N2C[C@@H](O)COC[C@@H]3O[C@H](CC(=O)NC4CCC4)CC[C@H]32)c1 | 9.27% (inactive) |
| Cc1cccc(CC(=O)N2CCN=C2SCc2ccc([N+](=O)[O-])cc2)c1 | -5.21% (inactive) |
| CC1(c2ccc3ccccc3c2)NC(=O)NC1=O (stereo not drawn) | 9.52% (inactive) |
| O=C(CCCNS(=O)(=O)c1cccc2nsnc12)NCCN1CCN(c2ccccc2F)CC1 | -22.9% (inactive) |
| CC1CC1C(=O)OCC(=O)Nc1cccc(F)c1 (stereo not drawn) | -3.56% (inactive) |
| N#Cc1ccc(OCC(=O)Nc2nc(-c3ccccn3)cs2)cc1 | 32.4% (active) |
| O=c1[nH]cccc1-c1nc2ccccc2n1Cc1ccc(Cl)cc1 | 48.8% (active) |
| Cc1oc(-c2ccccc2Cl)[n+]([O-])c1C | -0.12% (inactive) |
| CC(=O)N1c2ccc(S(=O)(=O)N3CCCC(C(=O)Nc4cccc(F)c4)C3)cc2CC1C (stereo not drawn) | 51.1% (active) |
| CCN(Cc1ccccc1)C(=O)CN1C(=S)NC(C)(C)CC1C (stereo not drawn) | 6.01% (inactive) |
| CC(C)n1c(=S)[nH]c2cc(C(F)(F)F)ccc21 | -2.04% (inactive) |
| N#Cc1c(-c2ccc(F)cc2)cc(C2CC2)nc1SCC(=O)c1cccs1 | 8.6% (inactive) |
| CCOC(=O)C1(Cc2ccc(Cl)cc2)CCN(C(C)CCn2cccn2)CC1 (stereo not drawn) | -7.01% (inactive) |
| CCN(CC)c1ccc(C(=O)NNC(=O)CCc2nc3ccccc3c(=O)[nH]2)cc1 | 1.99% (inactive) |
| COc1ccc(C(=O)N2CCCCC2c2cc(C(=O)Nc3ccccc3)no2)cc1 (stereo not drawn) | 6.89% (inactive) |
| COC(=O)c1ccc(CSc2ccc(S(=O)(=O)N3CCCCC3)cn2)cc1 | 0.66% (inactive) |
| O=C1CCCC2=C1C(c1cccs1)n1nc(SCc3ccccc3)nc1N2 (stereo not drawn) | 50.8% (active) |

| SMILES | inhibition |
| --- | --- |
| Cc1ccc(Cn2cc(C(=O)NN)c(=O)c3ccc(F)cc32)cc1 | -1.23% (inactive) |
| CN(C)C(=O)CCc1ccc2c3c([nH]c2c1)[C@]1(C)[C@@H](C(=O)N2CCCCC2)C[C@H](CC(=O)NCCC2=CCCCC2)C(=O)N1CC3 | -3.09% (inactive) |
| CC(=O)NC(NC(=S)Nc1c(C)n(C)n(-c2ccccc2)c1=O)C(Cl)(Cl)Cl (stereo not drawn) | -1.39% (inactive) |
| CC(C)CC(N=C1NC(C)(C)Cc2ccccc21)C(=O)O (stereo not drawn) | -0.6% (inactive) |
| O=C(O)c1ccc(F)c(S(=O)(=O)Nc2ccccc2)c1 | -4.14% (inactive) |
| O=C(NC(Nc1nc2ccc([N+](=O)[O-])cc2s1)(C(F)(F)F)C(F)(F)F)c1ccccc1 | 43.8% (active) |
| CC1=CC2=NC(=O)CC(C)(C(=O)N(CC(=O)NC(C)(C)C)Cc3ccccc3)N2C=C1 (stereo not drawn) | -11.9% (inactive) |
| CC(=O)c1ccc(NC(=O)c2sc3nc4n(c(=O)c3c2C)CCCCC4)cc1 | 7.05% (inactive) |
| COc1ccc(-c2cc(-c3nnc(SCc4ccc([N+](=O)[O-])cc4)n3N)[nH]n2)cc1 | 0.13% (inactive) |
| CCCCNC(=O)c1onc(CSc2cccc(OC)c2)c1C(=O)O | 0.43% (inactive) |
| COc1cccc(C(=O)N2CCCC(CCC(=O)NCc3ccc(F)c(F)c3)C2)c1 (stereo not drawn) | 1.57% (inactive) |
| Cc1nc(NC(=O)CCC(=O)O)sc1C(=O)N(C)C | 0.26% (inactive) |
| Cc1ccc(CC(=O)Nc2ccc(S(=O)(=O)N3CCOCC3)cc2)cc1C | 10.2% (inactive) |
| CCOC(=O)C1CCN(C(=O)COc2cc(C)c(Br)c(C)c2)CC1 | 0.57% (inactive) |
| Cc1ccnc(NC(=O)C2CCN(S(=O)(=O)c3c(C)c(C)cc(C)c3C)CC2)c1 | 28.1% (active) |
| CCOC(=O)C1=CCC(c2ccc(F)cc2)N(S(=O)(=O)c2ccc(C)cc2)C1 (stereo not drawn) | 0.96% (inactive) |
| NC(=O)COc1ccc(NC(=O)c2ccccc2-c2ccccc2)cc1 | 2.41% (inactive) |
| COc1ccc(OC)c(NC(=O)c2cc(-c3cc(F)ccc3OCC3CCCO3)n[nH]2)c1 (stereo not drawn) | 84.9% (active) |
| CC(=O)N1c2ccc(S(=O)(=O)N3CCCC(C(=O)Nc4ccc(C)cc4C)C3)cc2CC1C (stereo not drawn) | 6.63% (inactive) |
| CCCC[C@H]1C2CC(OC(=O)NCc3ccccc3)C(C2)[C@H]2CCCCN21 (stereo partly drawn) | -9.6% (inactive) |
| O=C(Nc1ccc(N2CCN(C(=O)c3ccccc3)CC2)c(Cl)c1)c1cccnc1 | 26.1% (active) |
